Measured values as given in the supplement of paper PMC3334620.
In all, about 33,000 sequences were measured (“E-score (-0.5 to 0.5)”: median about -0.021, highest 2% from about 0.32 on). This is one part of a sample in which the highest values are shown more often than they occur.

These sequences were tested against T1, Zap1 (UniProt P47043) (assay: PBM E-score (8-mer binding enrichment) (E-score (-0.5 to 0.5)); higher = stronger / more preferred TF binding). Conditions: protein concentration: 200 nM; construct: GST-full length.
T1 sequence: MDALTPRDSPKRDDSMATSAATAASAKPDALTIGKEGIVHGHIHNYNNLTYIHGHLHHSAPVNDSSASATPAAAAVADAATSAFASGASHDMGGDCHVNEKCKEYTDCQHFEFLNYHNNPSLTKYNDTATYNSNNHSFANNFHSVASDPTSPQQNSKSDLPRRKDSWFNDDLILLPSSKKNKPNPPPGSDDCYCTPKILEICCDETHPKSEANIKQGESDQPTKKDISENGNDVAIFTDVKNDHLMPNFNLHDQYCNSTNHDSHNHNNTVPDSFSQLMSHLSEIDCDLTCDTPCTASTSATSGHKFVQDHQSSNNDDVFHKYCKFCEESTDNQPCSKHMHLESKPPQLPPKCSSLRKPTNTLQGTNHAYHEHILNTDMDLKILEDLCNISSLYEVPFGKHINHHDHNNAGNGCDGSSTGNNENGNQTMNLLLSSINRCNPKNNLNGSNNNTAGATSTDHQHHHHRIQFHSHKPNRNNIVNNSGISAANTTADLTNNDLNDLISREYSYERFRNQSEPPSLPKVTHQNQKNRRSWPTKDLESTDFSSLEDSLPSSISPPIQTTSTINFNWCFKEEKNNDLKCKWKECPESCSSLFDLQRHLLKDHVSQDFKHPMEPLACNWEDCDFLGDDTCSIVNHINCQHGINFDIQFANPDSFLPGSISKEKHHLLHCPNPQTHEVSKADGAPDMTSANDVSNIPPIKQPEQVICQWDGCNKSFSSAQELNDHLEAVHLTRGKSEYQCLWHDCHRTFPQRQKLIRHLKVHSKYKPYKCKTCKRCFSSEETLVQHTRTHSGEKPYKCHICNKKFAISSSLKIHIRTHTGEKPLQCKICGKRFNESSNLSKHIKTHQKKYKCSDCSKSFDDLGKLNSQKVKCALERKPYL
Method in brief: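 Yeast transcription factors carrying a GST tag, as full-length proteins or DNA-binding domains, were produced by PURExpress in vitro transcription/translation. About 100-200 nM protein was applied to universal all-10-mer Agilent arrays, double-stranded by primer extension on fresh or once-stripped slides. Bound protein was detected with fluorescent anti-GST, and scans were normalised with masliner. The Universal PBM Analysis Suite gave each ungapped eight-base word, pooled with its reverse complement, an E-score, a modified Wilcoxon-Mann-Whitney statistic.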

Row | Sequence | PBM E-score
1 | ACGGGTTA | 0.408
2 | AAAATGTG | -0.0329
3 | ACTACCCC | 0.215
4 | GGTTTGTA | 0.119
5 | ACATCTGG | 0.0376
6 | CTTATAAC | 0.302
7 | ATGGTAAC | 0.392
8 | AAGGGTTG | 0.441
9 | AAAGTGGA | -0.0378
10 | CTAATGCA | 0.132
11 | CCGGTTTC | 0.0368
12 | ATTAATAA | 0.21
13 | ACGAAGGA | -0.166
14 | CGTTACAC | 0.0157
15 | ATCCTTAG | -0.192
16 | TCCTTGAA | 0.158
17 | AGGTAGTG | 0.268
18 | GACCACAA | 0.185
19 | ACAAAGAA | 0.178
20 | AAAAGGTG | 0.173
21 | GAACAAGC | -0.175
22 | GTGGGTCA | 0.211
23 | ACCCTACA | 0.419

Row | Sequence | PBM E-score
24 | CACAGAGA | -0.0512
25 | ATCCTAAT | 0.0542
26 | AACTGTCT | -0.105
27 | AGGGTTAG | 0.431
28 | GTACTGAC | 0.0986
29 | CCAAAGGG | 0.267
30 | CCTCTGTC | 0.0337
31 | CTACCTGA | 0.00976
32 | GAAACATA | 0.318
33 | AGGGTCAC | 0.417
34 | ACTGCACT | -0.149
35 | AAGGTTAA | 0.415
36 | GAGCGTGC | -0.173
37 | ATTAACCG | 0.331
38 | ACCCTATA | 0.354
39 | CAAGGGTG | 0.262
40 | ATATGACG | -0.122
41 | TAACCGAA | 0.319
42 | ACAAAAAT | 0.234
43 | TCCCTCCA | -0.134
44 | ACAAGGGT | 0.387
45 | AGCGCATG | -0.227
46 | GGGTTAAA | 0.443

Row | Sequence | PBM E-score
47 | ATCCAGTC | -0.137
48 | TGGTACAA | 0.146
49 | CACCTGTA | -0.0421
50 | AGTACCAC | 0.208
51 | AGTTATTA | 0.106
52 | CATAGATG | -0.173
53 | CAGATTTC | -0.097
54 | CAGCTGGC | -0.0978
55 | CCCCTGAG | -0.0275
56 | CCACCCTA | 0.327
57 | CATGCCAC | -0.227
58 | GACAGTAA | 0.0265
59 | CCCCATTC | -0.0769
60 | AAGGGTTC | 0.339
61 | CCACAGGG | 0.1
62 | GACAAAGC | -0.143
63 | AAGTACCA | 0.211
64 | CTTTGCGC | -0.0424
65 | ATTCACTA | 0.0664
66 | GAGGTAGC | 0.0662
67 | GCTTACCA | 0.0792
68 | CCCTGCCA | -0.00313
69 | GCAGGTAA | 0.173

Row | Sequence | PBM E-score
70 | ACGTTGGG | -0.01
71 | ATTTGCGA | 0.0692
72 | CTTGACCA | 0.147
73 | AGGGTGAC | 0.415
74 | AATGGGCG | -0.204
75 | TACCAAAA | 0.161
76 | CACTACCC | 0.367
77 | AAGTTGCT | -0.0577
78 | ACGGTATG | -0.0688
79 | AACCATGA | 0.357
80 | AGAGGTTG | 0.218
81 | AAAGGTCG | 0.323
82 | CTTAAGGA | 0.119
83 | ATGTCATA | -0.0263
84 | AGCCTTAT | -0.0493
85 | GCACCAAC | -0.00297
86 | AACCAACA | 0.254
87 | GAGCGCCA | -0.291
88 | ACAGGTTG | 0.147
89 | ATCCTCTA | -0.118
90 | ACTGAATA | -0.0283
91 | AGGGTAGC | 0.313
92 | AATACCCG | 0.177

Row | Sequence | PBM E-score
93 | AACTAACG | 0.166
94 | ATTCTCTC | -0.0801
95 | AGGGTAGG | 0.32
96 | GGTTGTTA | 0.355
97 | GTTACAAA | 0.343
98 | ACCTTAAT | 0.302
99 | ACCTCGTA | 0.189
100 | CGGGTAAA | 0.144
101 | GGTTAACA | 0.32
102 | GGCATAGA | -0.0663
103 | AGGGTTAA | 0.461
104 | CGGGCTCA | -0.323
105 | ACCATTCT | 0.0676
106 | GGAGGGAA | -0.213
107 | GCACCCTA | 0.297
108 | ATTTTTTC | 0.0779
109 | CCCCTGAC | 0.113
110 | CCAGAACA | -0.00016
111 | CGGTCATC | 0.131
112 | CGCTTTGA | 0.0708
113 | CGTTAGAG | -0.109
